Compound in the experiment: C#CCNC(=O)CCSSCCC(=O)NCCc1ccc(C=O)c(C=O)c1
The experiment in a line: lysine labeling ratio R10:1 (500 µM / 50 µM probe), SILAC-ABPP in living cells; higher = lower intrinsic lysine reactivity toward the probe, active = 2 or less. The settings on record: HeLa; probe concentrations 500 vs 50 µM. A digest of the protocol:
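Each lysine carries an R value: the filtered median of MS1 peptide ratios of high probe to low probe, with the median then taken over forward and reverse replicates. These came from living SILAC light and heavy HeLa cells in PBS at room temperature labelled with an alkyne-tagged, disulfide-linked lysine probe at 500 µM or 50 µM, in forward and reverse swaps. The lysates were mixed, clicked to biotin-azide, trypsin-digested, captured on neutravidin, released by DTT, alkylated and run by LC-MS/MS on a TIMS-TOF Pro. The highest value allowed is 20.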

A number with no mark means an inactive call.

UniProt Q4KMG0, sequence (Q4KMG0 whole entry): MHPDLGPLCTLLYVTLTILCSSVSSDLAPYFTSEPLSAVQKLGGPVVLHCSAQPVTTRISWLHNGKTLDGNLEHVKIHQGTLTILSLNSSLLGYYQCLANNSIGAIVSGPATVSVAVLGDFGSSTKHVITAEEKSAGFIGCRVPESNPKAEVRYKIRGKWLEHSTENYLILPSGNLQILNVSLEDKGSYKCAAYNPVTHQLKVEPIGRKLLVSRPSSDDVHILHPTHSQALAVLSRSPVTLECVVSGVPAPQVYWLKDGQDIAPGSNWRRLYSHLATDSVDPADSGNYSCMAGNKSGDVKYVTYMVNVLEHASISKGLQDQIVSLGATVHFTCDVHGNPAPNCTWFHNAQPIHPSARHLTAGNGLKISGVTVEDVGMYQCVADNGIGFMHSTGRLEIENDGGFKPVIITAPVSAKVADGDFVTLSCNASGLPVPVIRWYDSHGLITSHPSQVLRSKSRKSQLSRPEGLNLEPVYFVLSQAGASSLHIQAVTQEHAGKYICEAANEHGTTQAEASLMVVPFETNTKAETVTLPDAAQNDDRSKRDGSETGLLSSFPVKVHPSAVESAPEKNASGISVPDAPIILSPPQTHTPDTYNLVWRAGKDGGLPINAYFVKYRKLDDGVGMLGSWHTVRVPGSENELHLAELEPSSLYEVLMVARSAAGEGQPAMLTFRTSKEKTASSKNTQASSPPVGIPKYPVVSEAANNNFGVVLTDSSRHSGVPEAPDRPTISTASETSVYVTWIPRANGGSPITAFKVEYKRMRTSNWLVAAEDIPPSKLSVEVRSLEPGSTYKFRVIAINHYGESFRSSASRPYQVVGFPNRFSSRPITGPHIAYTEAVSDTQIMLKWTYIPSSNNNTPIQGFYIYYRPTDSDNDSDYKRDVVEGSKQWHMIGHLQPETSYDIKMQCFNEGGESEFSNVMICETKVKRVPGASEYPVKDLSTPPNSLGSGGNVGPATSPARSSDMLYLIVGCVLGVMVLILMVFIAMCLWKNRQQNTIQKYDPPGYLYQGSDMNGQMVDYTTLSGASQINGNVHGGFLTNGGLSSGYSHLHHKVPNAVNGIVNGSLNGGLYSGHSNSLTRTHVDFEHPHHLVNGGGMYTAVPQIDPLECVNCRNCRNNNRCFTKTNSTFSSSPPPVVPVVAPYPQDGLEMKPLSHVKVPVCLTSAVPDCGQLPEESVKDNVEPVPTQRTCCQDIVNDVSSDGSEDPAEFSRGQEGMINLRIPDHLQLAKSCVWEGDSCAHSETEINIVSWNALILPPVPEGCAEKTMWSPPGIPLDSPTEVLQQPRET
UniProt Q9UQ80, sequence (Q9UQ80 whole entry): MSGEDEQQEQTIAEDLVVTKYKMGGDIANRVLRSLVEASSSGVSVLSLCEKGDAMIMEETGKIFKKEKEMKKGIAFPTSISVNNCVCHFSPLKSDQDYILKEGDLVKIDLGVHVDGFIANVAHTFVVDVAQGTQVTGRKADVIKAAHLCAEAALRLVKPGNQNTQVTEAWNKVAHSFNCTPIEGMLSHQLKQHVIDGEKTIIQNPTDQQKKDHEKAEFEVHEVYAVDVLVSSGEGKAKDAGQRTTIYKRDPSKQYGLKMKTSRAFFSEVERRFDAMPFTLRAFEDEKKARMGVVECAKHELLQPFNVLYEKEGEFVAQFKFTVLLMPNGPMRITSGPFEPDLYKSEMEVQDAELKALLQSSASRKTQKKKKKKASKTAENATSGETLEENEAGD
UniProt Q13332, sequence (Q13332 whole entry): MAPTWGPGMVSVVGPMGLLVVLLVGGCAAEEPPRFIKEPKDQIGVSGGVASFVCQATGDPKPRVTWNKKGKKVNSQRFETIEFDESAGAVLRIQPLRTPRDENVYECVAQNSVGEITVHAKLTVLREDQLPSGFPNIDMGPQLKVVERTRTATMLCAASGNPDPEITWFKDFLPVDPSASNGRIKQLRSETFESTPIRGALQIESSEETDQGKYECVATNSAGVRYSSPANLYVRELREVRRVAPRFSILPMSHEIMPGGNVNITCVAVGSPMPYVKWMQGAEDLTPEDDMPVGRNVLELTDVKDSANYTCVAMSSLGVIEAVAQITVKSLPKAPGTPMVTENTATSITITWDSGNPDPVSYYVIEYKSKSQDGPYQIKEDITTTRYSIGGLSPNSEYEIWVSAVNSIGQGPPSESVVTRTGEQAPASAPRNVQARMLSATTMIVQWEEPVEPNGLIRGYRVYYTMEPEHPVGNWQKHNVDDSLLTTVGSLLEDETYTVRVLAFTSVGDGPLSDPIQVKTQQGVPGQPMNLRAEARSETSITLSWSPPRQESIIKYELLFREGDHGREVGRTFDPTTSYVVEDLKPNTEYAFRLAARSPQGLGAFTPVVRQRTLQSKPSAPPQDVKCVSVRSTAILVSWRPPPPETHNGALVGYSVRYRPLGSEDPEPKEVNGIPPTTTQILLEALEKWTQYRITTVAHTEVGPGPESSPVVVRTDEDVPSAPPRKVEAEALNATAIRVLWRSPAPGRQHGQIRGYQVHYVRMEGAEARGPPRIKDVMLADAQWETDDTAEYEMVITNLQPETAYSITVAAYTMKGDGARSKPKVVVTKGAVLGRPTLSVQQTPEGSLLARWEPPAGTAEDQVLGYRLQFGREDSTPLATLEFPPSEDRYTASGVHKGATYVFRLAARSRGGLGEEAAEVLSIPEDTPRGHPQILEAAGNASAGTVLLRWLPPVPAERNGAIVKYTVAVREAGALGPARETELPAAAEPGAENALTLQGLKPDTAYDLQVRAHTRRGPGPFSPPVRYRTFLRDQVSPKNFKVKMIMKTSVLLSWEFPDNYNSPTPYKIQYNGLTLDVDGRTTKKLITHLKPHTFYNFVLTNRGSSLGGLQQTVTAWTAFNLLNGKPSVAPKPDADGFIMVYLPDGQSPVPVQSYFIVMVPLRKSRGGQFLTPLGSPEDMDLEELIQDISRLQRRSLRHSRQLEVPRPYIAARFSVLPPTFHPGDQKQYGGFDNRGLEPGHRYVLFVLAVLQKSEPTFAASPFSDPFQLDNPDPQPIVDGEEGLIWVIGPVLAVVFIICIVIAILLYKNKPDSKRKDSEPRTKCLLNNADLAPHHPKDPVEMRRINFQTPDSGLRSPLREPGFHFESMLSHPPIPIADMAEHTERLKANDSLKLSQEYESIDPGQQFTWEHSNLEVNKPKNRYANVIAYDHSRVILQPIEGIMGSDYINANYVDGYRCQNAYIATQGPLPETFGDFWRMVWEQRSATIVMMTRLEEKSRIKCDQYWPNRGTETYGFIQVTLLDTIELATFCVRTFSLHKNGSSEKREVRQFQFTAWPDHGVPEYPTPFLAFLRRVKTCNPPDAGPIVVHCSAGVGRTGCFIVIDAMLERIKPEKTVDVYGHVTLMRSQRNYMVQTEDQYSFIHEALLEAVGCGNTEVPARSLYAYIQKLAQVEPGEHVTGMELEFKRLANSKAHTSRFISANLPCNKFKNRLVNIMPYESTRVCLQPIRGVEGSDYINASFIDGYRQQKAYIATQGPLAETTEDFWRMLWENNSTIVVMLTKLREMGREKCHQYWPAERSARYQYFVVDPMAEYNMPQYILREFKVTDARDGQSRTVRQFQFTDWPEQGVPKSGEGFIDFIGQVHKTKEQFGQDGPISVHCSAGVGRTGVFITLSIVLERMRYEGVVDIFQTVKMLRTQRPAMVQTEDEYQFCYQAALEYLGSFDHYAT
UniProt P14625, sequence (P14625 whole entry): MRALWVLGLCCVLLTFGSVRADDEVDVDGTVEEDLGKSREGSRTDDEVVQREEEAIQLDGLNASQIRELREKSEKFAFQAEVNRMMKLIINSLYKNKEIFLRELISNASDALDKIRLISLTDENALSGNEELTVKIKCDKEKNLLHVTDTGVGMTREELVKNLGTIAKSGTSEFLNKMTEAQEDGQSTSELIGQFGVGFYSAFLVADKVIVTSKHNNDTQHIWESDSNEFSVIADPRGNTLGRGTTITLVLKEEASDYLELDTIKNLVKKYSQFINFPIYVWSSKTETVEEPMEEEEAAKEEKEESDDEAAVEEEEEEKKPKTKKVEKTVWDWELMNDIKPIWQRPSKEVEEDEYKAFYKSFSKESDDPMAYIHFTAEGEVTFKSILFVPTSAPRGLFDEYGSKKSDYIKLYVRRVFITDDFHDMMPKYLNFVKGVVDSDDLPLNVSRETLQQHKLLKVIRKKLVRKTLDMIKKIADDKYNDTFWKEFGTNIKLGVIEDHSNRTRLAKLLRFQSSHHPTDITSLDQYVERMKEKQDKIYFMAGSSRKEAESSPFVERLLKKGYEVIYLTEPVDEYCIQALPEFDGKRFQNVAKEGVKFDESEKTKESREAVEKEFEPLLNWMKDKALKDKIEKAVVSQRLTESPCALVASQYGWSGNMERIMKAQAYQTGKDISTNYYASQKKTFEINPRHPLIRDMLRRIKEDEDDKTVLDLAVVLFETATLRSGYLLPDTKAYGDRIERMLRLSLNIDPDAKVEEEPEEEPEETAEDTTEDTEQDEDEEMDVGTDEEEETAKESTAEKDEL
UniProt Q07065, sequence (Q07065 whole entry): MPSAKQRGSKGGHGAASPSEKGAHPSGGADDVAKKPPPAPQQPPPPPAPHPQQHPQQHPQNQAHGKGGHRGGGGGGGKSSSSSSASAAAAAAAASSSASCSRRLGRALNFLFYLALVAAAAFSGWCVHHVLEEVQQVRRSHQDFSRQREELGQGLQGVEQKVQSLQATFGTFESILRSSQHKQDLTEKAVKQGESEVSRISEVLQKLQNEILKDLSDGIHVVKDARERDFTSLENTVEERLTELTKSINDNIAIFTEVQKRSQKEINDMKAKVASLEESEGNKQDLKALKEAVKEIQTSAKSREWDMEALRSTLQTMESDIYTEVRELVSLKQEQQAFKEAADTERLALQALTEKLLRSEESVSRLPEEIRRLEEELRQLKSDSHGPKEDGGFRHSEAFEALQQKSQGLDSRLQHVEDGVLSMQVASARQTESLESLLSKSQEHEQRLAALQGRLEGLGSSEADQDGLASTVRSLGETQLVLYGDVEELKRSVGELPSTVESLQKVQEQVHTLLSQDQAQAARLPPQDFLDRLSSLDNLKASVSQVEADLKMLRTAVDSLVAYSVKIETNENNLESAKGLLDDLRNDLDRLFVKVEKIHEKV

With “LRP1 (lysine site: K4230) (UniProt Q07954)”, the “lysine labeling ratio R10:1” value was 10.8.

For “IARS (lysine site: K132) (UniProt P41252)”, the “lysine labeling ratio R10:1” value is 1.68 (active).

Regarding UniProt Q9UHI8 (lysine site: K619), the “lysine labeling ratio R10:1” value is 2.67.

Consider “HSPD1 (lysine site: K96) (UniProt P10809)”, for which the “lysine labeling ratio R10:1” value is 3.85.

Consider “PTPRS (lysine site: K379) (UniProt Q13332)”, for which the “lysine labeling ratio R10:1” value is 2.21.

As for “EPHA2 (lysine site: K468) (UniProt P29317)”, the “lysine labeling ratio R10:1” value was 3.11.

Consider “IDE (lysine site: K364) (UniProt P14735)”, for which the “lysine labeling ratio R10:1” value is 2.3.

With “PNN (lysine site: K202) (UniProt Q9H307)”, the “lysine labeling ratio R10:1” value was 3.

As for “FAT4 (lysine site: K2004) (UniProt Q6V0I7)”, the “lysine labeling ratio R10:1” value is 1.27 (active).

Regarding “GPRC5A (lysine site: K14) (UniProt Q8NFJ5)”, the “lysine labeling ratio R10:1” value is 6.52.

Consider “CKAP4 (lysine site: K301) (UniProt Q07065)”, for which the “lysine labeling ratio R10:1” value was 2.85.

On to “HSP90B1 (lysine site: K683) (UniProt P14625)”, for which the “lysine labeling ratio R10:1” value is 4.36.

“PA2G4 (lysine site: K376) (UniProt Q9UQ80)”: the “lysine labeling ratio R10:1” value was 1.5 (active).

Turning to “SLC44A2 (lysine site: K210) (UniProt Q8IWA5)”, the “lysine labeling ratio R10:1” value was 2.8.

Take “RPL28 (lysine site: K84) (UniProt P46779)”: the “lysine labeling ratio R10:1” value was 2.27.

UniProt Q4KMG0 (lysine site: K149): the “lysine labeling ratio R10:1” value was 1.47 (active).

On to “ATAD3B (lysine site: K104) (UniProt Q5T9A4)”, for which the “lysine labeling ratio R10:1” value is 0.547 (active).

For the target UniProt Q15149 (lysine site: K2047), the “lysine labeling ratio R10:1” value is 0.91 (active).

“ALCAM (lysine site: K87) (UniProt Q13740)”: the “lysine labeling ratio R10:1” value is 1.41 (active).
